Values joined by “and” are separate entries in the source; they are usually repeats but may differ in a detail not shown here. Identical values can stand only once.
How the values were obtained:
Conditions in all cases: Compound concentration 20.0 uM, Protein concentration 2.0 uM, Result type QC Liability
[1] = target: Tyrosine-protein kinase ABL1 (Homo sapiens) (UniProt P00519)
[2] = target: Cyclin-dependent kinase 2 (Homo sapiens) (UniProt P24941)
[3] = target: Casein kinase I isoform delta (Homo sapiens) (UniProt P48730)
[4] = target: Glycogen synthase kinase-3 beta (Homo sapiens) (UniProt P49841)
[5] = target: Mitogen-activated protein kinase 1 (Homo sapiens) (UniProt P28482)
[6] = target: T1, Aurora kinase A (Homo sapiens) (UniProt O14965)
T1 sequence (whole entry): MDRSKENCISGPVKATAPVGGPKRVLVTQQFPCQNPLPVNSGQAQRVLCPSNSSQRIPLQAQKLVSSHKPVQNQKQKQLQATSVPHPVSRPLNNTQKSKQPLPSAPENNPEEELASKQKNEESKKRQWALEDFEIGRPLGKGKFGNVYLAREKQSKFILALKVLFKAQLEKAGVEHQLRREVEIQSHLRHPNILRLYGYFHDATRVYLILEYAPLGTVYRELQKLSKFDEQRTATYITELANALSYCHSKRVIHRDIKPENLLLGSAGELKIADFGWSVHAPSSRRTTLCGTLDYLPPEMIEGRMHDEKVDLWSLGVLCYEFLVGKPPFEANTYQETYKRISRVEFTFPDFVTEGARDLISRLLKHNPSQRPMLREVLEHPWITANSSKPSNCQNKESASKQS

Tyrosine-protein kinase ABL1 (Homo sapiens), sequence (P00519 whole entry): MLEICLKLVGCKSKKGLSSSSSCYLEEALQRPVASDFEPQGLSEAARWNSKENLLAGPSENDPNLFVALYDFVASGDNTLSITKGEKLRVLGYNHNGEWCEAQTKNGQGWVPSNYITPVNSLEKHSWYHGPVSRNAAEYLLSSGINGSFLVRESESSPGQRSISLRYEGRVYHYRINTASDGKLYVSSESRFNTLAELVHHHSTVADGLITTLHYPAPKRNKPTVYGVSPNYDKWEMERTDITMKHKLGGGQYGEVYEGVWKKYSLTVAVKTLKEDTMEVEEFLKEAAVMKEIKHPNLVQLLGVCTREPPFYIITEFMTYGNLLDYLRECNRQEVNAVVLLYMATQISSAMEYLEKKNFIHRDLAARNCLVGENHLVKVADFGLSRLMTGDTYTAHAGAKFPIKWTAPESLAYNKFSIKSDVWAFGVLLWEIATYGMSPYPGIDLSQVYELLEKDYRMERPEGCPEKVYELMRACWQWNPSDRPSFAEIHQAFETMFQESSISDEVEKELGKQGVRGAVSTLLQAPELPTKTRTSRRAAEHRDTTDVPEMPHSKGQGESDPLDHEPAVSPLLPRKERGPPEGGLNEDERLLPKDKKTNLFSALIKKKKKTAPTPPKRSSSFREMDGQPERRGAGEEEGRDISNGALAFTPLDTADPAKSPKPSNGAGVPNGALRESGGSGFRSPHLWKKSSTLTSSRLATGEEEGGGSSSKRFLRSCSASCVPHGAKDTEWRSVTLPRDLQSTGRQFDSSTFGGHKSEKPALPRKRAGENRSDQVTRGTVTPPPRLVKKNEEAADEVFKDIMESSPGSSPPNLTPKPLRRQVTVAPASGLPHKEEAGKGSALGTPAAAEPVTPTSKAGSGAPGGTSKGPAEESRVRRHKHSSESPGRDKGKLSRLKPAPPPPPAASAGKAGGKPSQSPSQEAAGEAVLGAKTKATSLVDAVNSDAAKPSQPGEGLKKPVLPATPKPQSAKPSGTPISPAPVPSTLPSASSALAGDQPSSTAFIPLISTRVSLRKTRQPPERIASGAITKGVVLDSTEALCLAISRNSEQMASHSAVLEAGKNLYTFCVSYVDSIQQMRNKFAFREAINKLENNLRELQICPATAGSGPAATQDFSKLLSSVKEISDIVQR
Casein kinase I isoform delta (Homo sapiens), sequence (P48730 whole entry, looked up, canonical isoform): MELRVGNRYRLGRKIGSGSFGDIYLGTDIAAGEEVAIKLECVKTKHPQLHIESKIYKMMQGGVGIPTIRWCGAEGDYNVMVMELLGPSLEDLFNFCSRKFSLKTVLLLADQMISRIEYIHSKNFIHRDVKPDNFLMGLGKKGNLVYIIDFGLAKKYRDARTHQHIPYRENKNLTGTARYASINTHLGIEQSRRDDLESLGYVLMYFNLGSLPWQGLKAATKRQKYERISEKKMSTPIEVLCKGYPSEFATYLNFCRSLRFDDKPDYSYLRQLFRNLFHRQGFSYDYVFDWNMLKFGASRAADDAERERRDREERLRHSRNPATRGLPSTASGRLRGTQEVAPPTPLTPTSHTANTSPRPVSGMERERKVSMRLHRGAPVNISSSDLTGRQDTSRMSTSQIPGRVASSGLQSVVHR
Glycogen synthase kinase-3 beta (Homo sapiens), sequence (P49841 whole entry, looked up): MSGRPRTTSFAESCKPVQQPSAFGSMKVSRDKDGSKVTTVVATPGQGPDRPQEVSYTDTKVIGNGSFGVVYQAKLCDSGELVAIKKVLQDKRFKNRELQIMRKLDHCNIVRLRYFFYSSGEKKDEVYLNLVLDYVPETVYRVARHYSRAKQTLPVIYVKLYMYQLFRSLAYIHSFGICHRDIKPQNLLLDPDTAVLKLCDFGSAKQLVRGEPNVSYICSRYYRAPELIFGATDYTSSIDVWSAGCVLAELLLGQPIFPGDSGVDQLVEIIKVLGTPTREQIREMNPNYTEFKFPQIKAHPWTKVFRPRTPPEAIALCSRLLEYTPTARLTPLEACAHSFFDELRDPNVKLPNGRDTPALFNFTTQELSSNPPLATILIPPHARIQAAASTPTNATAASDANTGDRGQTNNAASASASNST
Mitogen-activated protein kinase 1 (Homo sapiens), sequence (P28482 whole entry): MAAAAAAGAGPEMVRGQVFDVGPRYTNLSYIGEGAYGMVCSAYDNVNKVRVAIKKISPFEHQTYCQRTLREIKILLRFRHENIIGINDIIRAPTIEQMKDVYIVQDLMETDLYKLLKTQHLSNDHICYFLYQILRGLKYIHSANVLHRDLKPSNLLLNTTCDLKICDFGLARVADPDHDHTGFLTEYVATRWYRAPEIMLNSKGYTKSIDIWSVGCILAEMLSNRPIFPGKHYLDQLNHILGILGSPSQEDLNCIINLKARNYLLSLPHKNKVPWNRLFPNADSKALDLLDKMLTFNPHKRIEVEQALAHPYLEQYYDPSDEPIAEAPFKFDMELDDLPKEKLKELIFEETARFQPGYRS

## CC1(C)CCC(CN2CCN(c3ccc(C(=O)NS(=O)(=O)c4ccc(NCC5CCOCC5)c([N+](=O)[O-])c4)c(Oc4cnc5[nH]ccc5c4)c3)CC2)=C(c2ccc(Cl)cc2)C1
[1]
  ΔTm: -0.27 °C
[2]
  ΔTm: 1.18 °C
[3]
  ΔTm: -0.88 °C
[4]
  ΔTm: -0.99 °C
[5]
  ΔTm: 0.48 °C
[6]
  ΔTm: 0.44 °C

## CC[C@H](Nc1c(C#N)c(-c2ccc(-c3cccc(C)c3F)cc2)nc2cnccc12)C(=O)O
[1]
  ΔTm: 1.4 °C
[2]
  ΔTm: -0.67 °C
[3]
  ΔTm: -0.79 °C
[4]
  ΔTm: -0.59 °C
[5]
  ΔTm: -0.11 °C
[6]
  ΔTm: 2.03 °C

## Cc1cc2ncnn2cc1Nc1ncc2c(n1)n(C1CCOCC1)c(=O)n2C
[1]
  ΔTm: -0.11 °C
[2]
  ΔTm: 0.84 °C
[3]
  ΔTm: 0.63 °C
[4]
  ΔTm: 1.17 °C
[5]
  ΔTm: 1.17 °C
[6]
  ΔTm: 0.06 °C

## COCCc1ccc(-c2c(C)nc3c(N4CCOCC4)ccnn23)cn1
[1]
  ΔTm: 0.28 °C
[2]
  ΔTm: 0.2 °C
[3]
  ΔTm: 0.24 °C
[4]
  ΔTm: -0.61 °C
[5]
  ΔTm: 0.69 °C
[6]
  ΔTm: 0.4 °C

## CC(C)(O)[C@H]1CC[C@H](Nc2ccc3ncc(-c4cccc(C(F)(F)F)c4)n3n2)CC1
[1]
  ΔTm: 0.38 °C
[2]
  ΔTm: 1.53 °C
[3]
  ΔTm: 3.57 °C
[4]
  ΔTm: 2.41 °C
[5]
  ΔTm: 0.62 °C
[6]
  ΔTm: 0.74 °C

## COCCN(C)c1ccc(NC(=O)/C=C(\C)c2ccc3ccccc3c2)c(C(=O)O)c1
[1]
  ΔTm: -1.57 °C
[2]
  ΔTm: 1.03 °C
[3]
  ΔTm: 1.4 °C
[4]
  ΔTm: 2.78 °C
[5]
  ΔTm: -0.17 °C
[6]
  ΔTm: 1.7 °C

## C[C@H]1CN(C2COC2)CCN1c1ccc(Nc2cc(-c3ccnc(N4CCn5c(cc6c5CC(C)(C)C6)C4=O)c3CO)cn(C)c2=O)nc1
[1]
  ΔTm: 3.14 °C
[2]
  ΔTm: -0.09 °C
[3]
  ΔTm: 0.48 °C
[4]
  ΔTm: -0.54 °C
[5]
  ΔTm: -0.67 °C
[6]
  ΔTm: 1.75 °C

## N#Cc1c(SCc2csc(-c3ccc(Cl)cc3)n2)nc(N2CCCC2)c(C#N)c1-c1ccc(OCCO)cc1
[1]
  ΔTm: -0.51 °C
[2]
  ΔTm: 0.34 °C
[3]
  ΔTm: -2.01 °C
[4]
  ΔTm: 0 °C
[5]
  ΔTm: 4.1 °C
[6]
  ΔTm: -0.18 °C

## CCN(C(=O)CO)[C@H]1CN(/C(=N\C#N)Nc2cccc(OC(F)F)c2)N=C1c1ccc(Cl)c(Cl)c1
[1]
  ΔTm: 0.46 °C
[2]
  ΔTm: 0.22 °C
[3]
  ΔTm: 0.23 °C
[4]
  ΔTm: 2.8 °C
[5]
  ΔTm: -0.24 °C
[6]
  ΔTm: 0.87 °C

## COc1cc(OC)cc(-c2cc3cnc(N)nc3nc2NC(=O)NC(C)(C)C)c1
[1]
  ΔTm: 0.36 °C and 1.41 °C
[2]
  ΔTm: 0.84 °C and 0.15 °C
[3]
  ΔTm: 0.28 °C and -0.14 °C
[4]
  ΔTm: -0.48 °C and 0.1 °C
[5]
  ΔTm: 0.47 °C and 0.55 °C
[6]
  ΔTm: -0.29 °C and 1.1 °C

## CCC(C)(C)CC[C@H](NC(=O)N1CCOCC1)C(=O)NC1(C#N)CCN(C)CC1
[1]
  ΔTm: -0.14 °C
[2]
  ΔTm: 0.95 °C
[3]
  ΔTm: 0.34 °C
[4]
  ΔTm: 0.11 °C
[5]
  ΔTm: 0.54 °C
[6]
  ΔTm: 0.69 °C

## CN(CCCCCCC1=C(c2cc(F)cc(F)c2)CCCc2cc(O)ccc21)CCCCS(=O)(=O)CCCC(F)(F)F
[1]
  ΔTm: -0.9 °C
[2]
  ΔTm: -0.47 °C
[3]
  ΔTm: 0.28 °C
[4]
  ΔTm: 0 °C
[5]
  ΔTm: -9.1 °C
[6]
  ΔTm: 0.84 °C

## CCCCCNC(=O)N1CCC(CN(Cc2ccc(Cl)cc2)Cc2ccc([N+](=O)[O-])s2)C1 (stereo unspecified)
[1]
  ΔTm: 0.03 °C
[2]
  ΔTm: 0.81 °C
[3]
  ΔTm: 0.7 °C
[4]
  ΔTm: -1.49 °C
[5]
  ΔTm: 0.03 °C
[6]
  ΔTm: -0.9 °C

## CCc1cc2c(cc1N1CCC(N3CCOCC3)CC1)C(C)(C)c1[nH]c3cc(C#N)ccc3c1C2=O
[1]
  ΔTm: 0.88 °C
[2]
  ΔTm: 1.02 °C
[3]
  ΔTm: 0.16 °C
[4]
  ΔTm: 0.18 °C
[5]
  ΔTm: 0.1 °C
[6]
  ΔTm: -0.02 °C

## COC1(C#Cc2ccc(Cl)c(-c3ncc4c(n3)-c3sc(NC(C)=O)nc3CC4)c2)CCN(C)CC1
[1]
  ΔTm: 0.87 °C
[2]
  ΔTm: -0.1 °C
[3]
  ΔTm: 1.14 °C
[4]
  ΔTm: -0.95 °C
[5]
  ΔTm: 0.03 °C
[6]
  ΔTm: 0 °C

## Cn1cc(-c2ccc(-c3cncc(Cl)c3N3CCC4(CCNC4=O)CC3)cc2)cn1
[1]
  ΔTm: -0.07 °C
[2]
  ΔTm: -0.46 °C
[3]
  ΔTm: -0.23 °C
[4]
  ΔTm: 6.99 °C
[5]
  ΔTm: 0.45 °C
[6]
  ΔTm: 1.26 °C

## Cn1cnc(Cn2ccc3ccc(CNCc4[nH]c5ccccc5c4[C@@H]4NC(=O)c5ccc(O)cc54)cc32)c1
[1]
  ΔTm: 0.7 °C
[2]
  ΔTm: 0.07 °C
[3]
  ΔTm: 0.29 °C
[4]
  ΔTm: -0.16 °C
[5]
  ΔTm: 0.02 °C
[6]
  ΔTm: 0.7 °C

## Oc1c(-c2cccnc2)cnn1-c1ccccn1
[1]
  ΔTm: -0.25 °C
[2]
  ΔTm: 0.31 °C
[3]
  ΔTm: 0.78 °C
[4]
  ΔTm: -0.42 °C
[5]
  ΔTm: 0.36 °C
[6]
  ΔTm: -0.05 °C

## CCS(=O)(=O)c1cc2cc(C[C@@](O)(CC(C)(C)c3ccc(F)cc3C(N)=O)C(F)(F)F)[nH]c2cn1
[1]
  ΔTm: -0.47 °C and 0.04 °C
[2]
  ΔTm: 0.64 °C and 0.86 °C
[3]
  ΔTm: 0.37 °C and 0.15 °C
[4]
  ΔTm: -0.42 °C and -0.19 °C
[5]
  ΔTm: -0.08 °C and 0.35 °C
[6]
  ΔTm: -0.24 °C and 0.19 °C

## O=C1CCCN1CCNc1nc(Nc2ccc(Cl)c(Cl)c2)ncc1C(F)(F)F
[1]
  ΔTm: 4.3 °C
[2]
  ΔTm: 5.26 °C
[3]
  ΔTm: 0.96 °C
[4]
  ΔTm: 3.17 °C
[5]
  ΔTm: 4.18 °C
[6]
  ΔTm: 11.2 °C

## COc1cc2ncnc(Nc3ccc(F)c(Cl)c3)c2cc1OCCN(C)C[C@H](C)O
[1]
  ΔTm: 2.95 °C
[2]
  ΔTm: 0.34 °C
[3]
  ΔTm: 1.99 °C
[4]
  ΔTm: -0.21 °C
[5]
  ΔTm: 0.43 °C
[6]
  ΔTm: 0.41 °C

## COc1cc2nc(C)nc(NC3(c4ccccc4)CC3)c2cc1OC
[1]
  ΔTm: 0.57 °C
[2]
  ΔTm: 0.41 °C
[3]
  ΔTm: 0.15 °C
[4]
  ΔTm: -0.3 °C
[5]
  ΔTm: 0.33 °C
[6]
  ΔTm: 0.65 °C

## C[C@H](NC(=O)c1cnc2n1[C@](C)(Cc1ccc(C#N)cc1)C(=O)N2c1cc(Cl)c(F)c(Cl)c1)C(=O)NC1(c2ccccn2)CC1
[1]
  ΔTm: 0.04 °C
[2]
  ΔTm: 0.07 °C
[3]
  ΔTm: 0.77 °C
[4]
  ΔTm: -3.42 °C
[5]
  ΔTm: 10.2 °C
[6]
  ΔTm: 0.19 °C

## CCOC(=O)C1Cc2ccccc2CN1C(=O)c1ccc(SC)s1 (stereo unspecified)
[1]
  ΔTm: 0.02 °C
[2]
  ΔTm: 0.34 °C
[3]
  ΔTm: 0.34 °C
[4]
  ΔTm: -1.03 °C
[5]
  ΔTm: 0 °C
[6]
  ΔTm: -1.2 °C

## OC(c1ccc(-c2ccc(CN3CCN(Cc4ccncc4)CC3)cc2)c(F)c1)(C(F)(F)F)C(F)(F)F
[1]
  ΔTm: -0.1 °C
[2]
  ΔTm: 0.64 °C
[3]
  ΔTm: -0.18 °C
[4]
  ΔTm: -0.86 °C
[5]
  ΔTm: 0.02 °C
[6]
  ΔTm: -1.1 °C

## COc1cc(C(=O)NCCOCCOCCOCCC(=O)Nc2cccc3c2C(=O)N(C2CCC(=O)NC2=O)C3=O)ccc1Nc1ncc(C(F)(F)F)c(Oc2cccc3c2C(=O)CC3)n1 (stereo unspecified)
[1]
  ΔTm: -0.1 °C
[2]
  ΔTm: -0.45 °C
[3]
  ΔTm: -2.13 °C
[4]
  ΔTm: -0.22 °C
[5]
  ΔTm: -2.51 °C
[6]
  ΔTm: 0.92 °C

— ChEMBL document CHEMBL5308504, “Tm Shift (DSF) assay results for EUbOPEN Chemogenomics Library” (2023)
